Results taken from PubChem BioAssay.
For some assays here: Entries with a potency or affinity are not part of this list. The source made the active and inactive calls.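 The calls were made as follows, unless noted: active = membrane potential signal rise above negative control mean plus 3 SD in both duplicates, also active in the earlier TRPC4 screen; inactive = the rest.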

Assays:
[1] = test system: TRPC4 beta (transient receptor potential cation channel C4), mouse; experiment: TRPC4 cation channel opening, retest – cell-based, Fluo4 calcium, HEK293 TRPC4beta/mu-opioid, duplicates, 10 µM, confirmation (AID 2426;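 active = fluorescence ratio normalized to control raised more than 50% in primary screen plus both repeat runs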;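 as to activation: percent rise of integrated ratio over buffer wells lacking compound which define 0%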); conditions: Fluo4 calcium fluorescence, at 10 µM; stronger effect = higher value
[2] = test system: transient receptor potential cation channel C4 beta (TRPC4), mouse; experiment: TRPC4 cation channel opening, second retest – cell-based, second round, Fluo4, HEK293 TRPC4beta/mu-opioid, 1 µM, confirmation (AID 2461;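 active = primary screen active and over 50% activation in each of two duplicate runs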;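 as to activation: 0% = wells without test compound as baseline of integrated fluorescence ratio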); conditions: Fluo4 calcium fluorescence, at 1 µM; stronger effect = higher value
[3] = test system: TRPC4 (transient receptor potential cation channel C4 beta), mouse; experiment: potentiation of DAMGO EC20 TRPC4 response – cell-based, second round, Fluo-4, HEK293 TRPC4beta/mu-opioid, 1 µM, confirmation (AID 2554;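 active = primary screen hit whose fluorescence ratio, in both repeats, exceeds the weak agonist control mean by 3 SD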); conditions: DAMGO EC20, Fluo-4 calcium flux, at 1 µM; stronger effect = higher value
[4] = test system: TRPC4 beta (transient receptor potential cation channel C4), mouse; experiment: potentiation of DAMGO EC20 TRPC4 response – cell-based, Fluo-4, HEK293 TRPC4beta/mu-opioid, confirmation (AID 2555;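 active = primary screen hit whose calcium fluorescence ratio, in both repeats, exceeds the weak agonist control mean by 3 SD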); conditions: DAMGO EC20, Fluo-4 calcium flux, at 10 µM; stronger effect = higher value
[5] = molecular target: Short transient receptor potential channel 4 (Mus musculus) (UniProt Q9QUQ5); experiment: blockers of DAMGO-evoked TRPC4 calcium flux – cell-based, Fluo4, HEK293 TRPC4beta/mu-opioid, confirmation (AID 2636;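 active = calcium signal cut by more than 3 SD below the full-agonist control yet still positive, in both repeats and the earlier primary screen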); conditions: at 10 µM; stronger effect = higher value
Chain of Short transient receptor potential channel 4 (Mus musculus) (Q9QUQ5 whole entry, looked up): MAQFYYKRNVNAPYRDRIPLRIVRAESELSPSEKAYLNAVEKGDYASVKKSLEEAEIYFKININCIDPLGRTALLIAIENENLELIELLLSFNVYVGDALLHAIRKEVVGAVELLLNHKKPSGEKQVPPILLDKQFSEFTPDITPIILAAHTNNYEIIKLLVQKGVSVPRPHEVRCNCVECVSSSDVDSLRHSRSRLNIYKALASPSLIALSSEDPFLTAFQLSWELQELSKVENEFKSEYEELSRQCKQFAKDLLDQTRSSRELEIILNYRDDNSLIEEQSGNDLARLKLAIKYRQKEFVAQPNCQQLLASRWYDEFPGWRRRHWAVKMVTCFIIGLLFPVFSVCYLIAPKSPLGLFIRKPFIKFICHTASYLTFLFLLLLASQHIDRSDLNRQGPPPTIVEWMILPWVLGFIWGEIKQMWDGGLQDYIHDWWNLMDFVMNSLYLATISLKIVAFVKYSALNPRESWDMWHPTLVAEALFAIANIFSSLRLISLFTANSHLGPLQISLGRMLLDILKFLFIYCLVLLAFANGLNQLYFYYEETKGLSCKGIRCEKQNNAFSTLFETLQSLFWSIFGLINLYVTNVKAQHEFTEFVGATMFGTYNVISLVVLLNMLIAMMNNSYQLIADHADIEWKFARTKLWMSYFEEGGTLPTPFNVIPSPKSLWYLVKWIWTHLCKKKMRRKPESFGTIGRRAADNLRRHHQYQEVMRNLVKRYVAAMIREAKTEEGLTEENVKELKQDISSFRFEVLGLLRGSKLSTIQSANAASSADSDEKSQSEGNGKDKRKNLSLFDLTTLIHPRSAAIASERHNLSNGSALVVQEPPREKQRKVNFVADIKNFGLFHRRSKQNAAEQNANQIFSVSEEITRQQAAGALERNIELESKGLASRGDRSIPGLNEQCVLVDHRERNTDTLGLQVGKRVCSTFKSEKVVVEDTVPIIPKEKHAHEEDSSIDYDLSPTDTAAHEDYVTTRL

[6] = molecular target: Short transient receptor potential channel 4 (Mus musculus) (UniProt Q9QUQ5); experiment: blockers of DAMGO-evoked TRPC4 calcium flux – cell-based, second round, Fluo4, HEK293 TRPC4beta/mu-opioid, 1 µM, confirmation (AID 2637;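 active = calcium signal ratio cut to more than 3 SD under the fully stimulated control mean yet still positive, in both repeats and the primary screen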); conditions: at 1 µM; stronger effect = higher value
[7] = molecular target: Short transient receptor potential channel 4 (Mus musculus) (UniProt Q9QUQ5); experiment: calcium entry via TRPC4 opening agents – cell-based, HEK293 TRPC4/mu-opioid, Fluo-4 calcium, dose response (AID 434937;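 active = primary screen activator hit with a dose response curve and TRPC4 channel activation at any tested dose; inactive = no activation, no dose response, or not a primary hit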)
[8] = molecular target: Short transient receptor potential channel 4 (Mus musculus) (UniProt Q9QUQ5); experiment: potentiation of DAMGO-evoked TRPC4 calcium signal – cell-based, HEK293 TRPC4/mu-opioid, Fluo-4 calcium, EC20 DAMGO, dose response (AID 434941;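 active = earlier screen potentiator hit that boosts the TRPC4 ion channel at some dose, with a dose response; inactive = no potentiation, no dose response, or not a prior hit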;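 also: calcium entry triggered by an EC20 dose of DAMGO at the co-expressed mu-opioid receptor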)
[9] = molecular target: Short transient receptor potential channel 4 (Mus musculus) (UniProt Q9QUQ5); experiment: block of DAMGO-driven TRPC4 calcium entry – cell-based, HEK293 TRPC4/mu-opioid, Fluo-4 calcium, dose response (AID 434942;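 active = primary screen inhibitor hit that blocks the TRPC4 channel at some tested dose, yielding a dose curve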)
[10] = molecular target: Short transient receptor potential channel 6 (Mus musculus) (UniProt Q61143); experiment: TRPC6 blockade by TRPC4 inhibitor hits – cell-based, HEK293, membrane potential dye, duplicate, selectivity assay for TRPC4 inhibitor project, confirmation (AID 434948;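 active = active in primary screen and both duplicates, each dropping signal beyond three positive-control SD with fluorescence still positive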); conditions: HEK293 TRPC6, membrane potential dye fluorescence, at 10 µM, stimulated with maximal-effect acetylcholine; stronger effect = higher value
Chain of Short transient receptor potential channel 6 (Mus musculus) (Q61143 whole entry, looked up): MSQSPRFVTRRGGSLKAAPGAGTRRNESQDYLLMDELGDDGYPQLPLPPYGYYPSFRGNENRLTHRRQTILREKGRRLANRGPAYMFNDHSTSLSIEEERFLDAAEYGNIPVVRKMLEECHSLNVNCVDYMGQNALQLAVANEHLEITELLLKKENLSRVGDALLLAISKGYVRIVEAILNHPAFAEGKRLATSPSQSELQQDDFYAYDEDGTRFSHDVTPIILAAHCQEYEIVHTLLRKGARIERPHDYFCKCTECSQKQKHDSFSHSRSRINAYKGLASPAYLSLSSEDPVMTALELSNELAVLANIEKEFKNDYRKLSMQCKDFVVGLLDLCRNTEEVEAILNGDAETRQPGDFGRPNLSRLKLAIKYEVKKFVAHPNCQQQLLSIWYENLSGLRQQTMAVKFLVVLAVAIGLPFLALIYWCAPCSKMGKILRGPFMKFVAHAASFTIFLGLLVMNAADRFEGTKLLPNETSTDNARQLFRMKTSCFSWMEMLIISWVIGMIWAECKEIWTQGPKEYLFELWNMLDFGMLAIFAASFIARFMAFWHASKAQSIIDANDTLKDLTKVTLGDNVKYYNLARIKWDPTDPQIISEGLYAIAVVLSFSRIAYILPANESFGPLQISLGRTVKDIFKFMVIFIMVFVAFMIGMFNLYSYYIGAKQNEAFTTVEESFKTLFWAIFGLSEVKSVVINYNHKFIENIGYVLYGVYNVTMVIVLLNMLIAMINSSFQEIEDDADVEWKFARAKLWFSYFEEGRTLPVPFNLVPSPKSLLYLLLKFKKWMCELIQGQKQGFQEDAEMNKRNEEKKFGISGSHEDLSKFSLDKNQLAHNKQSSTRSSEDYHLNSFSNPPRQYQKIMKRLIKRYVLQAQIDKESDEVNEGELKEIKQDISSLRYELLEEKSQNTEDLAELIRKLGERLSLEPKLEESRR

[11] = molecular target: Short transient receptor potential channel 6 (Mus musculus) (UniProt Q61143); experiment: TRPC6 opening by TRPC4 activator hits – cell-based, HEK293, membrane potential dye, duplicate, selectivity assay for TRPC4 activator project, confirmation (AID 434950); conditions: HEK293 TRPC6, membrane potential fluorescence, at 10 µM; activation: stronger effect = higher value; outcome: activation;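 as to activation: 0% = buffer only wells and 100% = acetylcholine maximal-effect wells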
[12] = molecular target: Short transient receptor potential channel 6 (Mus musculus) (UniProt Q61143); experiment: positive modulators of mouse TRPC6 channel – HEK293 cells, membrane potential dye, duplicate, selectivity assay for TRPC4 potentiator project, confirmation (AID 434952;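 active = compound raising the membrane signal above positive-control mean plus 3 SD in both repeats, and a primary screen hit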); conditions: HEK293 TRPC6, membrane potential dye fluorescence, at 10 µM, maximal acetylcholine added after compound; stronger effect = higher value
[13] = molecular target: Short transient receptor potential channel 4 (Mus musculus) (UniProt Q9QUQ5); experiment: calcium flux activators in TRPC4/5HT1a cells, counter-screen for TRPC4 activator project, cell-based, second counter screen, HEK293 TRPC4/5HT1a, Fluo-4 (AID 434977;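 active = calcium signal rise above buffer-control mean plus 5 SD in both duplicates, and also a hit in the primary screen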;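 as to activation: plate controls were assay buffer for no effect and maximal serotonin response for full effect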); conditions: Fluo-4 calcium flux, at 10 µM; stronger effect = higher value
[14] = serotonin-gated TRPC4 signal block – cell-based, second counter screen, HEK293 TRPC4/5HT1a, Fluo-4, counter-screen for TRPC4 inhibitor project, confirmation (AID 434978;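 active = primary screen active whose calcium signal fell more than 3 SD beyond the full-serotonin control mean in both duplicate plates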;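 as to outcome: serotonin given first at submaximal then at maximal dose after compound preincubation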); conditions: Fluo-4 calcium flux, at 10 µM, serotonin added to trigger calcium flux; stronger effect = higher value
[15] = test system: TRPC4 (mouse), co-expressed with 5HT1a in HEK293; experiment: enhancement of serotonin-evoked TRPC4 response – cell-based, second counter screen, HEK293 TRPC4/5HT1a, Fluo-4, counter-screen for TRPC4 potentiator project, confirmation (AID 434979;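 active = signal rise over 3 SD above mean of control wells given weak agonist, in both repeats and first screen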); conditions: Fluo-4 calcium flux, at 10 µM, serotonin added at its EC20 dose; stronger effect = higher value
[16] = nonspecific calcium rise without TRPC4 – cell-based, HEK293 mu-opioid receptor line, counter-screen for TRPC4 activator project, confirmation (AID 449723;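 active = hit in primary screen, with calcium signal over 5 SD above buffer well mean in both duplicates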;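 also: counter screen cells carry the mu-opioid receptor alone and lack TRPC4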); conditions: HEK293 mu-opioid cells, Fluo-4 calcium fluorescence, at 10 µM; stronger effect = higher value
[17] = nonspecific potentiation of DAMGO calcium response – cell-based, HEK293 mu-opioid receptor line, counter-screen for TRPC4 allosteric potentiator project, confirmation (AID 449724;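 active = calcium signal rise more than 3 SD above the low-dose agonist control mean, in both duplicate plates and the primary screen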); conditions: HEK293 mu-opioid receptor cells, Fluo-4 calcium flux, at 10 µM, compound added before EC20 DAMGO stimulus; stronger effect = higher value

COc1cccc(N(C(=O)c2snc(C(N)=O)c2N)C(C(=O)NCC2CCCO2)c2ccc3ncccc3c2)c1 (stereo unspecified)
inactive: outcome [1] | outcome [2] | outcome [3] | outcome [4] | outcome [6] | outcome [7] | outcome [8] | outcome [9] | outcome [10] | outcome [11] | outcome [12] | outcome [13] | outcome [14] | outcome [15] | outcome [16] | outcome [17]
active: inhibition [5] 76%

Cc1cc(NC(=O)CSCC(=O)Nc2ccc(Cl)c(C(F)(F)F)c2)no1
inactive: outcome [1] | outcome [2] | outcome [3] | outcome [4] | outcome [6] | outcome [7] | outcome [8] | outcome [9] | outcome [10] | outcome [11] | outcome [12] | outcome [13] | outcome [15] | outcome [16] | outcome [17]
active: inhibition [5] 71% | inhibition [14] 35.2%

C=C(C)COc1ccc(-c2[nH]ncc2Oc2ccc(OC)cc2)c(O)c1
inactive: outcome [1] | outcome [2] | outcome [3] | outcome [4] | outcome [5] | outcome [6] | outcome [7] | outcome [8] | outcome [9] | outcome [10] | outcome [11] | outcome [12] | outcome [13] | outcome [14] | outcome [15] | outcome [16] | outcome [17]

CCOC(=O)c1cnc(-n2nc(C)cc2C)nc1NC1CCCCC1
active: potentiation [15] 26.3%
inactive: outcome [1] | outcome [2] | outcome [3] | outcome [4] | outcome [5] | outcome [6] | outcome [7] | outcome [8] | outcome [9] | outcome [10] | outcome [11] | outcome [12] | outcome [13] | outcome [14] | outcome [16] | outcome [17]

O=c1c2ccccc2oc2nc(C3CCCCC3)n(Cc3ccco3)c(=O)c12
active: potentiation [3] 10% | potentiation [4] 11% | potentiation [15] 30.7%
inactive: outcome [1] | outcome [2] | outcome [5] | outcome [6] | outcome [7] | outcome [8] | outcome [9] | outcome [10] | outcome [11] | outcome [12] | outcome [13] | outcome [14] | outcome [16] | outcome [17]

CCOc1ccc(OCC(O)CNC2CCN(Cc3ccccc3)CC2)cc1 (stereo unspecified)
inactive: outcome [3] | outcome [4] | outcome [6] | outcome [7] | outcome [8] | outcome [9] | outcome [12] | outcome [15] | outcome [16] | outcome [17]
active: activation [1] 144% | activation [2] 94% | inhibition [5] 36% | inhibition [10] 34.5% | activation [11] 83% | activation [13] 35.4% | inhibition [14] 25.6%

COc1ccc(S(=O)(=O)N2CCCCCC2)cc1C(=O)N(C)Cc1ccc(Cl)cc1Cl
inactive: outcome [1] | outcome [2] | outcome [3] | outcome [5] | outcome [6] | outcome [7] | outcome [8] | outcome [9] | outcome [10] | outcome [11] | outcome [12] | outcome [13] | outcome [14] | outcome [16]
active: potentiation [4] 46% | potentiation [15] 14.4% | activation [17] 2180%

Cc1c(C(=O)NCCc2ccccc2)oc2ccccc12
inactive: outcome [1] | outcome [2] | outcome [3] | outcome [5] | outcome [6] | outcome [7] | outcome [8] | outcome [9] | outcome [10] | outcome [11] | outcome [12] | outcome [13] | outcome [14] | outcome [16] | outcome [17]
active: potentiation [4] 61% | potentiation [15] 45.7%

COc1cc(/C=C2\C(=N)N3N=C(S(C)(=O)=O)SC3=NC2=O)ccc1OC(=O)c1cccs1
active: inhibition [5] 86%
inactive: outcome [1] | outcome [2] | outcome [3] | outcome [4] | outcome [6] | outcome [7] | outcome [8] | outcome [9] | outcome [10] | outcome [11] | outcome [12] | outcome [13] | outcome [14] | outcome [15] | outcome [16] | outcome [17]

Cc1cc(OCC(=O)NNC(=S)NC(=O)c2ccc(Br)o2)ccc1Cl
active: potentiation [4] 10%
inactive: outcome [1] | outcome [2] | outcome [3] | outcome [5] | outcome [6] | outcome [7] | outcome [8] | outcome [9] | outcome [10] | outcome [11] | outcome [12] | outcome [13] | outcome [14] | outcome [15] | outcome [16] | outcome [17]

O=C(c1cc2cc(Br)cc(Br)c2oc1=O)N1CCCC1
inactive: outcome [1] | outcome [2] | outcome [3] | outcome [4] | outcome [5] | outcome [6] | outcome [7] | outcome [8] | outcome [9] | outcome [10] | outcome [11] | outcome [12] | outcome [13] | outcome [14] | outcome [16] | outcome [17]
active: potentiation [15] 15.8%

COc1ccc(Br)cc1CN1CCC(N2CCCC2)CC1
active: potentiation [15] 13.5%
inactive: outcome [1] | outcome [2] | outcome [3] | outcome [4] | outcome [5] | outcome [6] | outcome [7] | outcome [8] | outcome [9] | outcome [10] | outcome [11] | outcome [12] | outcome [13] | outcome [14] | outcome [16] | outcome [17]

CCOC(=O)c1c(NC(NC(C)=O)C(Cl)(Cl)Cl)sc2c1CCCC2 (stereo unspecified)
active: potentiation [15] 7.17%
inactive: outcome [1] | outcome [2] | outcome [3] | outcome [4] | outcome [5] | outcome [6] | outcome [7] | outcome [8] | outcome [9] | outcome [10] | outcome [11] | outcome [12] | outcome [13] | outcome [14] | outcome [16] | outcome [17]
